Results reported in PubChem BioAssay (NCI).
Compounds without any hit were thinned out: in the full panel of roughly 79,000, 15% have a hit. A number with no mark means an inactive call. Active and inactive are the calls of the source. No stated cut-off is given here; in the data, active means growth inhibition above about 70%; inactive means the rest.

Columns and labels:
[1] = NCI Yeast Anticancer Drug Screen. Data for the rad50 strain (AID 155);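 further: 0% = growth of vehicle-only cultures of the same strain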; settings: S. cerevisiae rad50 strain growth inhibition; at 50.0 µM; active compounds read high
Summary of the method: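 Readout: growth inhibition relative to vehicle-treated cultures. Compound exposure was carried out in a genetically defined yeast strain deficient in DNA damage repair.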

[2] = NCI Yeast Anticancer Drug Screen. Data for the mec2-1 strain (AID 157); settings: S. cerevisiae mec2-1 strain, at 50.0 µM, active compounds read high
Summary of the method: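 Mutant yeast (mec2-1) grown with compound; growth inhibition relative to vehicle control reported.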

[3] = NCI Yeast Anticancer Drug Screen. Data for the sgs1 mgt1 strain (AID 161);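 further: 0% = growth of cultures given vehicle only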; settings: S. cerevisiae sgs1 mgt1 strain, at 50.0 µM, active compounds read high
Summary of the method: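 This yeast growth screen uses a strain with defined DNA-repair lesions; compound-treated growth is compared with vehicle-treated growth.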

[4] = NCI Yeast Anticancer Drug Screen. Data for the cln2 rad14 strain (AID 165);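 further: 0% = growth equal to vehicle treated cultures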; settings: S. cerevisiae cln2 rad14 strain, at 50.0 µM, active compounds read high
Summary of the method: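 Readout is yeast growth inhibition versus vehicle-treated controls, using a strain with cln2 and rad14 alterations exposed to compound.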

[5] = NCI Yeast Anticancer Drug Screen. Data for the bub3 strain (AID 167); settings: S. cerevisiae bub3 mutant strain, at 50.0 µM, active compounds read high
Summary of the method: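 Readout: yeast growth inhibition, expressed relative to vehicle-only wells. The test organism is a mutant strain from a panel with lesions in DNA repair or checkpoint genes.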

[6] = NCI Yeast Anticancer Drug Screen. Data for the mlh1 rad18 strain (AID 175); settings: S. cerevisiae mlh1 rad18 strain growth inhibition; at 50.0 µM; active compounds read high
Summary of the method: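 Genetically defined yeast (DNA repair-deficient) exposed to compounds; growth inhibition determined relative to vehicle.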

Row | Compound | growth inhibition [1] | growth inhibition [2] | growth inhibition [3] | growth inhibition [4] | growth inhibition [5] | growth inhibition [6]
1 | N#Cc1ccc(OCCCOc2ccc(C#N)cc2)cc1 | 8.15% | 12.2% | 9.65% | 5.3% | 46.2% | -4.15%
2 | Cc1cc(CC(O)(c2ccccc2)c2ccccc2)nc2[nH]c(=O)ccc12 | 0.7% | -6.7% | -1.05% | 44.9% | 6.95% | -1.35%
3 | CCN(CC)C(=O)N1C=CC(C)C=C1 | -30.4% | -15.1% | -15.4% | -43.1% | 10.9% | 5.5%
4 | CCCCOCN1COCN(COCCCC)C1=O | -2.3% | -17.4% | -0.45% | 6.95% | 18.1% | 6.2%
5 | NC(=O)NCCSC1CCCCC1O (stereo unspecified) | -23.1% | -35% | -28.4% | 3.1% | -64.5% | 6.45%
6 | CCCCS(=O)(=O)CCCC | 18.5% | 0.9% | -10.2% | 0.6% | -1.3% | 22.9%
7 | O=C1C[C@@H]2[C@@H](CCC23CCCC3)N1 | 17.8% | 12.9% | -9.75% | 20.4% | 15.2% | 20.6%
8 | CCOCC(C)(CO)CC(C)CO (stereo unspecified) | -10.2% | 1.35% | -5.6% | -6.6% | -4.55% | 4%
9 | Cc1ccc([N+](=O)[O-])cc1NC(=O)C(=O)C(C(=O)c1ccccc1F)C1OC(=O)c2ccccc21 (stereo unspecified) | -3.1% | 5.7% | -14.4% | 13.1% | -1.1% | -1.9%
10 | Cc1ccc(C2=C(Cl)C(=O)C(c3ccc(C)cc3)=C(Cl)C2=O)cc1 | -15.8% | 10.3% | -13.8% | -3.95% | -57.5% | -14.4%
11 | Cc1cc(N(CCC#N)CCC#N)ccc1/C(N=Nc1ccccc1)=N\NC(=O)c1ccccc1 | 22.3% | 16.6% | 11.2% | -8.5% | -16.1% | 31.8%
12 | COC(=O)c1cc(C(=O)OC)c2c3[nH]cnc3ncn2c1=O | 24.4% | 9.85% | 15.9% | 18.6% | 3.65% | 21.4%
13 | CCN(CC)CCCNc1c2c(nc3ccc(Cl)cc13)CCCC2 | -20.1% | -9.35% | 0.6% | -8.1% | -11.8% | 2.75%
14 | COc1ccc(C(=O)Nc2ccccc2CCC2CCCCN2C)cc1 (stereo unspecified) | 29.2% | 3% | 10.3% | 22.4% | 1.15% | 19%
15 | CN1CCc2[nH]nc(-c3n[nH]c4c3CN(C)CC4)c2C1 | 15.8% | 0.85% | 10.5% | -0.05% | -8.6% | 13.6%
16 | O=c1cc(-c2ccccc2)[nH]c2nccn12 | -55% | -27.1% | -53.1% | -57.5% | 5.85% | -58.7%
17 | CCOC(=O)/C(=C/c1cn(C(C)=O)c2ccccc12)P(=O)(OC)OC | -28.9% | -4.1% | -1.15% | 13.8% | 5.75% | -15.8%
18 | C=C1C(=C)C2C=CC1C1C3C(c4ccccn4)=NN=C(c4ccccn4)C3C21 (stereo unspecified) | 54.4% | 66.2% | 68.8% | 74.5% (active) | 66.6% | 62.5%
19 | Cn1c(=O)cc(CCl)c2ccccc21 | 26.9% | 26.6% | 44% | 28.4% | 31.7% | 52%
20 | Brc1cc2c(cc1C1SCCS1)OCO2 | 49.5% | 20.4% | 58.5% | 18.6% | 28.3% | 34.6%
21 | COc1ccc(NC(=S)NC(=O)c2ccccc2)cc1OC | 31.8% | 4.15% | 21.9% | 3% | -1.2% | 15.4%
